# Assay results published in the supplement of paper PMC9262897, “Low-cost anti-mycobacterial drug discovery using engineered E. coli” (Nature Communications, 2022).
# Counter-ions that a name gives are not always drawn. ± gives the standard deviation of the averaged measurements.
# Legend:
# Assay in all cases: growth (OD600 after 10 h); higher = more growth (less inhibition)
# [1] = system: E. coli TESEC Alr+ wild-type control; conditions: compound 0.1 mM; raw OD600 reference: median of DMSO wells 0.241, cell-free background 0.041
# Protocol: (§1)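 TESEC Mtb Alr E. coli, or the Alr+ wild-type control, in 384-well plates with Prestwick library compounds at 0.1 mM and 1% DMSO, across arabinose induction levels of 1E3 to 1E7 nM. Growth is read as OD600 after 10 h at 37 °C in triplicate biological replicates.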
# E. coli TESEC Mtb Alr [2] = conditions: compound 0.1 mM
# Protocol: as §1
# E. coli TESEC Mtb Asd = conditions: compound 0.1 mM
# Protocol: (§2)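 TESEC E. coli strains in which the native enzyme is deleted and replaced by arabinose-inducible Mtb Asd, DapB, CysH or TrpD, each grown in its selective medium. Strains were screened against the Prestwick library at 0.1 mM and 1% DMSO in 384-well format at low and high arabinose induction. Growth is read as OD600 after 10 h in triplicate.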
# E. coli TESEC Mtb DapB = conditions: compound 0.1 mM
# Protocol: as §2
# E. coli TESEC Mtb Alr [3] = conditions: compound 0.1 mM; remark: listed apart in the source
# Protocol: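 TESEC Mtb Alr E. coli (ΔaraC ΔtolC ΔentC Δalr ΔdadX, arabinose-inducible Mtb Alr) or the Alr+ wild-type control strain, grown in defined M9-fructose medium without D-alanine in 96-well plates with Prestwick library compounds at 0.1 mM and 1% DMSO. Low Alr induction is 0.1 µM arabinose and high induction is 10 mM arabinose.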
# [4] = arabinose 1000 nM, raw OD600 reference: median of DMSO wells 0.294, cell-free background 0.041
# [5] = arabinose 10000 nM, raw OD600 reference: median of DMSO wells 0.264, cell-free background 0.041
# [6] = arabinose 100000 nM, raw OD600 reference: median of DMSO wells 0.201, cell-free background 0.041
# [7] = arabinose 1000000 nM, raw OD600 reference: median of DMSO wells 0.193, cell-free background 0.041
# [8] = arabinose 10000000 nM, raw OD600 reference: median of DMSO wells 0.146, cell-free background 0.041
# [9] = arabinose induction (level): High, raw OD600 reference: median of DMSO wells 0.331, cell-free background 0.041
# [10] = arabinose induction (level): Low, raw OD600 reference: median of DMSO wells 0.417, cell-free background 0.041
# [11] = arabinose induction (level): High, raw OD600 reference: median of DMSO wells […], cell-free background 0.041
# [12] = arabinose induction (level): Low, raw OD600 reference: median of DMSO wells 0.227, cell-free background 0.041
# [13] = arabinose 100 nM, raw OD600 reference: median of DMSO wells 0.413, cell-free background 0.052
# [14] = arabinose 10000000 nM, raw OD600 reference: median of DMSO wells […], cell-free background 0.052
Structure (SMILES),growth [1],growth (E. coli TESEC Mtb Alr [2]; [4]),growth (E. coli TESEC Mtb Alr [2]; [5]),growth (E. coli TESEC Mtb Alr [2]; [6]),growth (E. coli TESEC Mtb Alr [2]; [7]),growth (E. coli TESEC Mtb Alr [2]; [8]),growth (E. coli TESEC Mtb Asd; [9]),growth (E. coli TESEC Mtb Asd; [10]),growth (E. coli TESEC Mtb DapB; [11]),growth (E. coli TESEC Mtb DapB; [12]),growth (E. coli TESEC Mtb Alr [3]; [13]),growth (E. coli TESEC Mtb Alr [3]; [14])
CCN1C(=O)NC(c2ccccc2)C1=O (stereo unspecified) [Ethotoin],0.244 ± 0.0096,0.304 ± 0.008,0.254 ± 0.0063,0.191 ± 0.009,0.187 ± 0.006,0.142 ± 0.0016,0.434 ± 0.031,0.446 ± 0.014,0.217 ± 0.01,0.243 ± 0.051,0.4121 ± 0.0041,0.353 ± 0.017
O=C(O)CCCC[C@@H]1SC[C@@H]2NC(=O)N[C@@H]21 [Biotin],0.257 ± 0.0089,0.309 ± 0.0092,0.265 ± 0.016,0.217 ± 0.028,0.206 ± 0.018,0.145 ± 0.0046,0.347 ± 0.05,0.418 ± 0.045,0.18 ± 0.0081,0.208 ± 0.022,0.408 ± 0.0076,0.354 ± 0.014
C[C@H](CCC(=O)O)[C@H]1CC[C@H]2[C@@H]3[C@H](O)C[C@@H]4C[C@H](O)CC[C@]4(C)[C@H]3CC[C@]12C [Chenodiol],0.247 ± 0.0086,0.263 ± 0.0097,0.221 ± 0.0073,0.278 ± 0.021,0.146 ± 0.0057,0.143 ± 0.0086,0.216 ± 0.071,0.289 ± 0.049,0.168 ± 0.026,0.179 ± 0.0059,0.392 ± 0.0058,0.209 ± 0.02
NC(=O)c1cnccn1 [Pyrazinamide],0.244 ± 0.0055,0.284 ± 0.01,0.267 ± 0.0063,0.208 ± 0.03,0.185 ± 0.007,0.14 ± 0.0018,0.289 ± 0.057,0.382 ± 0.11,0.195 ± 0.029,0.209 ± 0.019,0.421 ± 0.013,0.366 ± 0.015
CC[C@H]1OC(=O)[C@H](C)[C@@H](O[C@H]2C[C@@](C)(OC)[C@@H](O)[C@H](C)O2)[C@H](C)[C@@H](O[C@@H]2O[C@H](C)C[C@H](N(C)C)[C@H]2O)[C@](C)(O)C[C@@H](C)CN(C)[C@H](C)[C@@H](O)[C@]1(C)O [Azithromycin],0.04107 ± 0.00015,0.0419 ± 0.0015,0.03977 ± 0.00031,0.0416 ± 0.00058,0.03993 ± 0.00025,0.0413 ± 0.00057,0.0597 ± 0.003,0.0647 ± 0.0021,0.1 ± 0.088,0.0998 ± 0.09,0.05527 ± 0.00032,0.05133 ± 0.00015
"CC(C)NCC(O)c1cc(O)cc(O)c1 (stereo unspecified) [Metaproterenol sulfate, orciprenaline sulfate]",0.247 ± 0.0097,0.291 ± 0.0065,0.268 ± 0.01,0.2 ± 0.03,0.185 ± 0.011,0.144 ± 0.0048,0.283 ± 0.046,0.346 ± 0.019,0.177 ± 0.013,0.183 ± 0.015,0.411 ± 0.011,0.352 ± 0.029
Cc1nc2ccccn2c(=O)c1CCN1CCC(C(=O)c2ccc(F)cc2)CC1 [Pirenperone],0.208 ± 0.0042,0.272 ± 0.0064,0.268 ± 0.013,0.208 ± 0.043,0.178 ± 0.0069,0.147 ± 0.007,0.352 ± 0.045,0.395 ± 0.089,0.223 ± 0.0088,0.23 ± 0.037,0.408 ± 0.011,0.312 ± 0.023
CC(=O)Nc1c(I)c(NC(C)=O)c(I)c(C(=O)O)c1I [Diatrizoic acid dihydrate],0.234 ± 0.0051,0.285 ± 0.0023,0.255 ± 0.0056,0.191 ± 0.017,0.213 ± 0.0043,0.131 ± 0.01,0.297 ± 0.043,0.326 ± 0.053,0.197 ± 0.013,0.235 ± 0.023,0.424 ± 0.011,0.348 ± 0.0074
O=C(O)c1ccccc1C(=O)Nc1ccc(S(=O)(=O)Nc2nccs2)cc1 [Phthalylsulfathiazole],0.245 ± 0.0086,0.298 ± 0.011,0.266 ± 0.022,0.198 ± 0.02,0.184 ± 0.0082,0.166 ± 0.0046,0.468 ± 0.023,0.445 ± 0.036,0.212 ± 0.016,0.239 ± 0.01,0.405 ± 0.019,0.333 ± 0.0071
NC(=O)N1c2ccccc2CC(=O)c2ccccc21 [Oxcarbazepine],0.236 ± 0.0086,0.269 ± 0.015,0.256 ± 0.0035,0.211 ± 0.03,0.171 ± 0.0024,0.146 ± 0.0084,0.225 ± 0.042,0.322 ± 0.043,0.189 ± 0.0098,0.201 ± 0.019,0.403 ± 0.0086,0.321 ± 0.0074
CC1(C)S[C@@H]2[C@H](NC(=O)Cc3ccccc3)C(=O)N2[C@H]1C(=O)O [Benzylpenicillin sodium],0.237 ± 0.005,0.2824 ± 0.00081,0.282 ± 0.0074,0.172 ± 0.011,0.227 ± 0.017,0.132 ± 0.0078,0.331 ± 0.1,0.385 ± 0.06,0.204 ± 0.013,0.229 ± 0.017,0.434 ± 0.0042,0.363 ± 0.0066
COc1ccccc1N1CCN(CCCCNC(=O)c2ccc3ccccc3c2)CC1,0.149 ± 0.0027,0.179 ± 0.013,0.2704 ± 0.0024,0.195 ± 0.019,0.124 ± 0.0029,0.182 ± 0.0013,0.156 ± 0.0093,0.265 ± 0.013,0.188 ± 0.017,0.2 ± 0.012,0.398 ± 0.0097,0.181 ± 0.024
O=C1O[C@H]([C@@H](O)CO)C(O)=C1O [Ascorbic acid],0.255 ± 0.0052,0.303 ± 0.0086,0.249 ± 0.007,0.22 ± 0.043,0.186 ± 0.0041,0.157 ± 0.0037,0.374 ± 0.076,0.445 ± 0.06,0.187 ± 0.0051,0.209 ± 0.0043,0.387 ± 0.024,0.35 ± 0.028
